Growth data for 38 compounds are collected here from PubChem BioAssay (NCI).

This is part of a sample that, as a whole, favours compounds with a hit. Of some 83,000 tested, about 20% had one in any assay.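 Single-dose data. Exposure time 48 hours. Values below 10 considered active.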 Unmarked numbers belong to inactive results. Calls of active or inactive are those of the source.

The subject of the first experiment is A549/ATCC NSCLC. The experiment can be described thus: NCI-60 one-dose screen, 48 h (100 = growth as untreated, 0 = no growth, -100 = all killed). Particulars: 10 µM unless noted.
In the case of `NC1=NC(c2cccc(Br)c2)c2sc3ccc(Cl)cc3c2N1` (stereo unspecified), the growth is 98%.

On to `CCCCn1c(-c2ccc(-c3nc(-c4ccc(Cl)cc4)no3)cc2)nc(-c2ccccc2)c1-c1ccccc1`, for which the growth was 36.3%.

Take `CCc1ccccc1-n1c(N)c(C#N)c(-c2ccc(Cl)cc2)c(C#N)c1=O`: the growth was 117%.

With `Cc1ccc(/C=N\NC(=O)c2[nH]c3ccc(F)cc3c2-c2ccccc2)cc1`, the growth was 23%.

Consider `COc1ccc(/C=C/c2c(C(=O)/C=C/c3ccc(C(F)(F)F)cc3)c(C)nc3ccccc23)cc1`, for which the growth was 65.4%.

Take `Cc1c(C(=O)/C=C/Nc2c(Cl)cc(S(N)(=O)=O)cc2Cl)sc2nc3ccccc3n12`: the growth is 103%.

Regarding `CC(=O)N1N=C(c2ccc(Nc3nc(Nc4ccc(F)cc4)nc(Nc4ccc(Cl)cc4)n3)cc2)CC1c1ccc(Cl)cc1` (stereo unspecified), the growth was 92.5%.

`COc1ccccc1/C=C1\Oc2cc(OCCN3CCC(Cc4ccccc4)CC3)ccc2C1=O`: the growth was 96.2%.

With `Cc1nc2ccccc2c(/C=C/c2ccccc2)c1C(=O)/C=C/c1ccc(C(F)(F)F)cc1`, the growth is 75.3%.

On to `Cc1[nH]c(C(=O)Nc2ccc(C(=O)N3CCNCC3)cc2OC(C)C)c(Cl)c1Cl`, for which the growth is 70.2%.

Take `CN1C(=O)N(C)C2Nn3c(s/c(=C\c4ccccc4)c3=O)=NC21` (stereo unspecified): the growth is 94.8%.

Turning to `COc1ccc([C@H]2c3cc(OC)c(OC)cc3C=C(C=O)C2CO)cc1OC` (stereo partly specified), the growth was 80.6%.

`O=c1n(Cc2ccc3ccccc3c2)ccn1Cc1ccc2ccccc2c1`: the growth was 82.9%.

In the case of `N/C(=N\c1nc2ccccc2s1)NC(=O)Nc1cccc2ccccc12`, the growth is 27.7%.

For `O=C(N=c1oc2ccccc2cc1-c1cc2ccccc2[nH]1)Nc1ccc(Cl)cc1`, the growth was 96.1%.

With `Fc1cc(-c2nnc3sc(-c4ccc(Cl)cc4Cl)nn23)c(Cl)cc1Cl`, the growth is 66.3%.

Consider `CSc1ccc2c(c1)c(CCN)c(C)n2Cc1ccc(Cl)c(Cl)c1`, for which the growth is -77.9% (active).

With `OC(c1ccccc1)C(NC(Cc1ccccc1)c1ccccc1)c1ccccc1` (stereo unspecified), the growth is 73.3%.

With `O=C(/C=C/c1ccc([N+](=O)[O-])o1)NNC(=O)c1cc2ccccc2cc1O`, the growth was 32.4%.

On to `CCCCCCCCCCCCCCCCCCOc1ccccc1CC(=O)OCC[N+](CC)(CC)CC`, for which the growth was 29.3%.

For the compound `Cc1c(C(=O)NCCN2CCOCC2)cn2ncnc(Oc3ccc(NC(=O)Nc4ccc(Cl)c(C(F)(F)F)c4)cc3)c12`, the growth was 13.4%.

With `Cc1ccc2c(n1)C(=O)C(Cl)=C(Nc1ccccc1C(C)C)C2=O`, the growth is 94.7%.

Consider `Nc1cc2c(cc1Br)-c1cc(Cl)ccc1C2=O`, for which the growth is 96.7%.

As to `Cc1nn(-c2ccccc2)c2c1N=c1s/c(=C\c3ccc(C(F)(F)F)cc3)c(=O)n1CN2`, the growth is 5.73% (active).

`COc1ccc2c(c1)/C(=C/c1sc(=S)n(Cc3ccco3)c1O)C=N2`: the growth was 57.9%.

As for `COc1nc2ccccc2cc1-c1nc2c(cnn2-c2ccccc2)c(=O)[nH]1`, the growth is 50.2%.

For `Cc1[nH]c(C(=O)Nc2ccc(C(=O)NCCN)cc2OC(C)C)c(Cl)c1Cl`, the growth is 47.3%.

Turning to `CC(C)c1cc(C(C)C)c(S(=O)(=O)Oc2ccc(NC(=O)c3ccc(Cl)cc3)cc2)c(C(C)C)c1`, the growth was 27.5%.

With `CN1C(=O)CNC(=O)[C@H](NC(=O)c2nc3ccccc3cc2O)CSSC[C@H]1C(=O)NCCCc1nc2ccccc2cc1O`, the growth is 48.3%.

For the compound `O=S(=O)(Nc1ccc(-c2nc(-c3cccc(OCCN4CCOCC4)c3)c(-c3ccnc(Br)c3)[nH]2)cc1)c1ccccc1`, the growth was 30.4%.

With `COc1ccc(-c2cc3c4c(nc5ccccc5c4c2)CC(c2cc(OC)c(OC)c(OC)c2)O3)cc1` (stereo unspecified), the growth is 64.7%.

For the compound `COc1ccc(/C=N/Nc2cc(=O)[nH]c3ccc(Cl)cc23)cc1`, the growth was 40.2%.

For `COc1ccc(S(=O)(=O)n2c3ccccc3n3ncc(-c4nnc(C)o4)c23)cc1`, the growth was 27.4%.

As to `CCc1cccc2c3c(sc12)C(c1ccc(Cl)cc1)C(C#N)=C(N)O3` (stereo unspecified), the growth is 34.6%.

Regarding `Clc1ccc(C(/C=C/c2sc(Cl)nc2Cl)=N/Nc2cc(Cl)cc(Cl)c2)cc1`, the growth is 103%.

Consider `NCCCNc1nc2ccccc2c2c(=O)c3cc(OC(F)(F)F)ccc3sc12`, for which the growth is -43.3% (active).

`Cc1cc(-c2cc(C)c(N)cc2C)c(C)cc1N`: the growth was 107%.

Turning to `O=C(Nc1ccc(F)cc1F)c1cc(F)ccc1O`, the growth is 18%.

The test system of another experiment is 786-0 renal. The description is as above. Particulars: 10 µM unless noted.
For `NC1=NC(c2cccc(Br)c2)c2sc3ccc(Cl)cc3c2N1` (stereo unspecified), the growth was 94.8%.

Consider `CCCCn1c(-c2ccc(-c3nc(-c4ccc(Cl)cc4)no3)cc2)nc(-c2ccccc2)c1-c1ccccc1`, for which the growth is 82%.

With `CCc1ccccc1-n1c(N)c(C#N)c(-c2ccc(Cl)cc2)c(C#N)c1=O`, the growth was 112%.

Consider `Cc1ccc(/C=N\NC(=O)c2[nH]c3ccc(F)cc3c2-c2ccccc2)cc1`, for which the growth was 35.1%.

Take `COc1ccc(/C=C/c2c(C(=O)/C=C/c3ccc(C(F)(F)F)cc3)c(C)nc3ccccc23)cc1`: the growth is -72.5% (active).

As to `Cc1c(C(=O)/C=C/Nc2c(Cl)cc(S(N)(=O)=O)cc2Cl)sc2nc3ccccc3n12`, the growth is 107%.

Turning to `CC(=O)N1N=C(c2ccc(Nc3nc(Nc4ccc(F)cc4)nc(Nc4ccc(Cl)cc4)n3)cc2)CC1c1ccc(Cl)cc1` (stereo unspecified), the growth is 98.2%.

With `COc1ccccc1/C=C1\Oc2cc(OCCN3CCC(Cc4ccccc4)CC3)ccc2C1=O`, the growth is 80%.

`Cc1nc2ccccc2c(/C=C/c2ccccc2)c1C(=O)/C=C/c1ccc(C(F)(F)F)cc1`: the growth was -76.4% (active).

For the compound `Cc1[nH]c(C(=O)Nc2ccc(C(=O)N3CCNCC3)cc2OC(C)C)c(Cl)c1Cl`, the growth was 77.6%.

With `CN1C(=O)N(C)C2Nn3c(s/c(=C\c4ccccc4)c3=O)=NC21` (stereo unspecified), the growth was 101%.

Take `COc1ccc([C@H]2c3cc(OC)c(OC)cc3C=C(C=O)C2CO)cc1OC` (stereo partly specified): the growth is 45.7%.

For the compound `O=c1n(Cc2ccc3ccccc3c2)ccn1Cc1ccc2ccccc2c1`, the growth is 95.8%.

For the compound `N/C(=N\c1nc2ccccc2s1)NC(=O)Nc1cccc2ccccc12`, the growth was 34.5%.

As for `O=C(N=c1oc2ccccc2cc1-c1cc2ccccc2[nH]1)Nc1ccc(Cl)cc1`, the growth is 94.6%.

Turning to `Fc1cc(-c2nnc3sc(-c4ccc(Cl)cc4Cl)nn23)c(Cl)cc1Cl`, the growth was 59.6%.

Turning to `CSc1ccc2c(c1)c(CCN)c(C)n2Cc1ccc(Cl)c(Cl)c1`, the growth was -76.1% (active).

For the compound `OC(c1ccccc1)C(NC(Cc1ccccc1)c1ccccc1)c1ccccc1` (stereo unspecified), the growth was 81.4%.

On to `O=C(/C=C/c1ccc([N+](=O)[O-])o1)NNC(=O)c1cc2ccccc2cc1O`, for which the growth was -23.8% (active).

As to `CCCCCCCCCCCCCCCCCCOc1ccccc1CC(=O)OCC[N+](CC)(CC)CC`, the growth is 22.6%.

As for `Cc1c(C(=O)NCCN2CCOCC2)cn2ncnc(Oc3ccc(NC(=O)Nc4ccc(Cl)c(C(F)(F)F)c4)cc3)c12`, the growth is 12.3%.

As to `Cc1ccc2c(n1)C(=O)C(Cl)=C(Nc1ccccc1C(C)C)C2=O`, the growth is 91.2%.

With `Nc1cc2c(cc1Br)-c1cc(Cl)ccc1C2=O`, the growth is 98.6%.

In the case of `Cc1nn(-c2ccccc2)c2c1N=c1s/c(=C\c3ccc(C(F)(F)F)cc3)c(=O)n1CN2`, the growth was 73.2%.

In the case of `COc1ccc2c(c1)/C(=C/c1sc(=S)n(Cc3ccco3)c1O)C=N2`, the growth is 46.2%.

Regarding `COc1nc2ccccc2cc1-c1nc2c(cnn2-c2ccccc2)c(=O)[nH]1`, the growth was 61.9%.

With `Cc1[nH]c(C(=O)Nc2ccc(C(=O)NCCN)cc2OC(C)C)c(Cl)c1Cl`, the growth is 44%.

Take `CC(C)c1cc(C(C)C)c(S(=O)(=O)Oc2ccc(NC(=O)c3ccc(Cl)cc3)cc2)c(C(C)C)c1`: the growth was 33.8%.

Take `CN1C(=O)CNC(=O)[C@H](NC(=O)c2nc3ccccc3cc2O)CSSC[C@H]1C(=O)NCCCc1nc2ccccc2cc1O`: the growth is 113%.

Consider `O=S(=O)(Nc1ccc(-c2nc(-c3cccc(OCCN4CCOCC4)c3)c(-c3ccnc(Br)c3)[nH]2)cc1)c1ccccc1`, for which the growth is 13.2%.

`COc1ccc(-c2cc3c4c(nc5ccccc5c4c2)CC(c2cc(OC)c(OC)c(OC)c2)O3)cc1` (stereo unspecified): the growth is -56.1% (active).

On to `COc1ccc(/C=N/Nc2cc(=O)[nH]c3ccc(Cl)cc23)cc1`, for which the growth was 62.1%.

In the case of `COc1ccc(S(=O)(=O)n2c3ccccc3n3ncc(-c4nnc(C)o4)c23)cc1`, the growth was 42.7%.

Consider `CCc1cccc2c3c(sc12)C(c1ccc(Cl)cc1)C(C#N)=C(N)O3` (stereo unspecified), for which the growth is 26.9%.

On to `Clc1ccc(C(/C=C/c2sc(Cl)nc2Cl)=N/Nc2cc(Cl)cc(Cl)c2)cc1`, for which the growth was 106%.

For the compound `NCCCNc1nc2ccccc2c2c(=O)c3cc(OC(F)(F)F)ccc3sc12`, the growth is 57.5%.

Take `Cc1cc(-c2cc(C)c(N)cc2C)c(C)cc1N`: the growth was 84.1%.

Regarding `O=C(Nc1ccc(F)cc1F)c1cc(F)ccc1O`, the growth is 13.3%.
